The values below come from PubChem BioAssay AID1063 (University of Pittsburgh Molecular Library Screening Center, 2008).

Screen size: about 200,000 compounds; about 18,000 (9%) were called active. The sample as a whole holds a higher share of actives than the screen did. Values without a mark were called inactive. No stated cut-off is given here; in the data, active means inhibition above about 50%; inactive means the rest.

The nature of this assay: antileishmanial activity against promastigotes – primary screen (AID 1063).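 Further: promastigotes grown with compound for 44 hours at 28 °C.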 As to conditions: Leishmania major promastigotes, resazurin fluorescence viability; at 10 µM; active compounds read high.
Take `Oc1ccccc1C=NC1CCCCC1N=Cc1ccccc1O` (stereo unspecified): the inhibition is -8.81%. The figure for `Cc1cc(C)c(C#N)c(N2CCC(C(N)=O)CC2)n1` is -0.97%; for `CCC(C)(C)n1nnnc1C(c1ccccc1OC)N1CCSCC1` (stereo unspecified) it is 6.66%; for `NS(=O)(=O)c1ccc(Nc2nc(-c3ccccc3)cs2)cc1` it is 81.2% (active). As to `Cc1c(-c2nn(C)c(=O)c3ccccc23)oc2ccc(F)cc2c1=O`, the inhibition was 94.9% (active). `COc1ccccc1-c1nnc(NC(=O)c2ccc3ncsc3c2)o1`: the inhibition is 80.7% (active). As for `COc1ccc(CC(=O)NC(C)CCc2ccccc2)cc1` (stereo unspecified), the figure is -3.88%. In the case of `COc1ccccc1-c1n[nH]c2c1[C@H](C)CC[C@H]2C(C)C`, the inhibition is 62.9% (active).

In the case of `C=CCN(CC=C)C(=O)COC(=O)c1n[nH]c2ccccc12`, the inhibition was 1.59%. The figure for `O=C1CC(c2cccc(F)c2)C2=C(CCCC2=O)N1` (stereo unspecified) is -5.73%. The figure for `O=[N+]([O-])c1cccc(S(=O)(=O)N2CCCCCC2)c1` is 36.7%; for `COC(=O)c1ccc(NC(=O)Nc2ccc(C)cc2)cc1` it is 91.7% (active); for `COc1cccc(NC(=O)CN(C)C(C)C(=O)Nc2ccc(C#N)cc2)c1` (stereo unspecified) it is 5.24%.

As for `COc1ccccc1NC(=O)c1c(Br)cnn1C`, the inhibition is -1.37%. With `Cc1ccsc1C(=O)OCC(=O)c1cc(C)n(CC2CCCO2)c1C` (stereo unspecified), the inhibition was -1.1%. As for `COc1ccc(C2SCCN2S(=O)(=O)c2ccccc2)cc1OC` (stereo unspecified), the figure is 22.3%; as for `CCOC(=O)c1cc2c(=O)n3ccccc3nc2n(CC(C)C)c1=NC(=O)c1c(-c2c(F)cccc2Cl)noc1C`, 98.8% (active); as for `CC(NC(=O)COC(=O)c1ccc2c(c1)OCO2)c1ccccc1` (stereo unspecified), -3.45%. For the compound `O=C(/C=C/c1ccc(F)cc1)Nc1cccc(S(=O)(=O)Nc2cccc(C(F)(F)F)c2)c1`, the inhibition was 50.4% (active).

Consider `O=C(Nc1nc2cc3c(cc2s1)OCCO3)c1cccc(S(=O)(=O)N2CCOCC2)c1`, for which the inhibition was 99.1% (active). As for `CCCn1c(NC(=O)C23CC4CC(CC(O)(C4)C2)C3)nc2ccccc21`, the figure is -1.31%. On to `Cc1cc(NC(=O)CCC(=O)N(c2cccc(F)c2)C(C(=O)NC2CCCC2)c2ccncc2)no1` (stereo unspecified), for which the inhibition was -6.83%. With `CSc1sc(C)cc1C1C(C#N)=C(N)N(c2cccnc2)C2=C1C(=O)CCC2` (stereo unspecified), the inhibition was 7.04%. Regarding `Cc1ccc(N2C(=O)SC(N(CC(=O)O)c3ccc(C)cc3)C2=O)cc1` (stereo unspecified), the inhibition is -0.34%.

Consider `COc1ccc(C(=O)NNc2cc(C)nc(NNC(=O)c3ccc(OC)cc3)n2)cc1`, for which the inhibition was -8.08%.

On to `COc1ccc(C2C(C(C)=O)=C(O)C(=O)N2CCc2c[nH]c3ccccc23)cc1` (stereo unspecified), for which the inhibition was -4.35%.

For `CCc1nnc(NS(=O)(=O)c2ccc(NC(=S)NC(=O)c3cccs3)cc2)s1`, the inhibition is -1.21%. As for `Cc1ccc(S(=O)(=O)NC(C(=O)N2CCOCCOCCOCCOCC2)c2ccccc2)cc1` (stereo unspecified), the figure is -7.01%; as for `Cc1ccc(OCC(=O)Nc2ccccc2Sc2ccc(Cl)cc2)c([N+](=O)[O-])n1`, 7.6%. Take `O=C(COc1ccc(Cl)cc1[N+](=O)[O-])N1CCCCC1`: the inhibition is -1.15%. As for `C/C(=N\NC(=O)COc1c(C)cccc1C)c1cccs1`, the figure is 2.87%; as for `COC(=O)c1cccnc1NC(=S)NC(C)C`, -3.71%; as for `Cn1c(=NC(=O)c2ccc3c(c2)OCCO3)sc2cc(S(C)(=O)=O)ccc21`, -9.12%. As for `CCN1CCN(c2cc3nc(C)n(Cc4ccccc4)c(=O)c3cc2NC(=O)c2ccccc2F)CC1`, the figure is 98.3% (active).

Consider `CCC(C)N(C(=O)COC(=O)C1C(C(=O)OC)=C(C)NC(C)=C1C(=O)OC)C1CCS(=O)(=O)C1` (stereo unspecified), for which the inhibition is -3.21%.

Consider `CC(=O)N1CCCc2cc(S(=O)(=O)CCC(=O)N3CCN(c4ccccc4)CC3)ccc21`, for which the inhibition was -3.41%. For the compound `CCN(CC)S(=O)(=O)c1ccc(Cl)c(NC(=O)c2ccncc2)c1`, the inhibition was 19.7%. As for `C=CCn1c(=N)n(CC(O)COc2ccc(OC)cc2)c2ccccc21` (stereo unspecified), the figure is 34.9%; as for `CCN(CC)CCNC(=O)c1ccc(NS(=O)(=O)c2ccc3c(c2)OCCO3)cc1`, -8.8%; as for `CCOC(=O)C1CCN(C(=O)/C=C/c2cc(OC)c(OC)c(OC)c2)CC1`, 55% (active).

For the compound `COc1ccc(Cn2c(=O)cc(C)[nH]c2=S)cc1`, the inhibition is -4.72%. `COc1cccc(OCC(O)CN2CCN(CCO)CC2)c1` (stereo unspecified): the inhibition was -0.73%. As for `Cc1c(Cl)cccc1NC(=S)NCc1ccc2c(c1)OCO2`, the figure is 81.5% (active); as for `Cc1cc(OC(=O)c2ccccc2Cl)ccc1N1C(=O)CCC1=O`, -6.74%; as for `CC(=O)NC(Cc1ccc(F)c(F)c1)C(=O)NC1CCN(c2nnnn2-c2ccccc2)CC1` (stereo unspecified), 9.51%. Consider `Cc1cc(C)n(-c2nnc(N3CCN(c4ccccc4)CC3)nn2)n1`, for which the inhibition was 10.3%.

With `Cc1cccc(C)c1NC(=S)N(Cc1cccnc1)Cc1ccccc1Cl`, the inhibition was 93.8% (active). As for `CCC1CCCCN1CCCNC(=O)C1CCC(Cn2c(=O)[nH]c3ccccc3c2=O)CC1` (stereo unspecified), the figure is -4.5%; as for `CCOc1ccc(OCC)c(NC(=O)C2CCN(S(=O)(=O)c3c(C)noc3C)CC2)c1`, 26.8%. For `Cc1onc(-c2ccccc2Cl)c1C(=O)NCCn1ccc2ccccc21`, the inhibition is 5.91%. As for `CCOc1cnc(C(=O)NNC(=O)c2ccccc2Br)o1`, the figure is -1.9%; as for `COc1ccc(-c2nnc(SCC(=O)c3ccc4c(c3)OCCO4)o2)cc1`, -4.95%. As for `O=C(COC(=O)c1ccccn1)Nc1cccc2ccccc12`, the inhibition is -8.4%. As for `O=C(NC1CCN(Cc2ccccc2)CC1)c1cc(Br)c(Br)[nH]1`, the figure is 60.3% (active). For the compound `N/C(Cc1ccc([N+](=O)[O-])cc1)=N\OC(=O)C1CCCCC1`, the inhibition was -4.63%.

Take `CC(=O)NC(NC(=S)Nc1c(C)n(C)n(-c2ccccc2)c1=O)C(Cl)(Cl)Cl` (stereo unspecified): the inhibition was -10.3%. The figure for `COc1cc(CN2CCN(Cc3ccc(C)cc3)CC2)c([N+](=O)[O-])cc1OC` is 53.4% (active); for `CCSC1=NCCN1C(=O)c1ccc(S(=O)(=O)N(CC)CC)cc1` it is 2.69%. `COc1ccc(C[C@H]2CN3C(=NC[C@H]3C)N2CCNC(=O)CCC2CCCCC2)cc1`: the inhibition is 31.8%. The figure for `Cc1ccc(-c2cc(C(=O)N3CCc4ccccc4C3)no2)cc1` is -3.45%; for `COc1cc(NC(=S)N2CCCC(C)C2)c(OC)cc1Cl` (stereo unspecified) it is 6.09%.

The inhibition is the relative decrease from the control value, in per cent.
